Rows were chosen to be rich in hits. Some 32% of all compounds tested hit in one or more screens of this group.
CYP2C19 inh = blocks human cytochrome P450 2C19; inhibition, % at 5 µM; AID 778; CYP2C19 Supersomes, luciferin-H EGE luminescence, 30 min; 21% of 96,000 active; P33261;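 active = CYP2C19 inhibition above a set limit at 5 µM in the primary screen, cut at about 50% in these data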;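 also: plate controls were negative control wells for no effect and 2.5 mM tranylcypromine positive control for full effect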
CYP2C9 inhib = inhibitors of human CYP2C9 | P11712 | inhibition, % at 5 µM | 20% of 96,000 active | CYP2C9 Supersomes, luciferin-H conversion, luminescence | AID 777;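 active = blocking of liver enzyme CYP2C9 beyond about 50% at 5 µM, limit read from the data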
Target sequence (P11712 whole entry, looked up): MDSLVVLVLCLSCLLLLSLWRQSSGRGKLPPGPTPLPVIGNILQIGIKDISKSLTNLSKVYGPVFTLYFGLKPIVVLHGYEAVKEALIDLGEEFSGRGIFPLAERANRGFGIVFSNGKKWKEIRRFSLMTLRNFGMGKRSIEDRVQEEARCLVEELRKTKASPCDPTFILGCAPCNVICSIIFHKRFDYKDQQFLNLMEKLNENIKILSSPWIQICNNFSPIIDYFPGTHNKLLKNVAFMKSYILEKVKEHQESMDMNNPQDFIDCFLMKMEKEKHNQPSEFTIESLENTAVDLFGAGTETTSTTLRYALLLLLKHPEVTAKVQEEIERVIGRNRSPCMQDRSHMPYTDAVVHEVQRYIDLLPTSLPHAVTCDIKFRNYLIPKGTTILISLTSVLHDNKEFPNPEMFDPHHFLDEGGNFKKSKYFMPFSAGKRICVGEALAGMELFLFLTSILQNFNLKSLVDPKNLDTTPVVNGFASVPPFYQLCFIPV
CYP2C19 activ = increases human CYP2C19 enzyme activity; activation factor at 5 µM; recombinant CYP2C19, luciferin-H EGE luminescence; active compounds read high; 0 = fully inhibited enzyme, 1 = untreated enzyme; AID 1025; 96,000 tested, under 10 active;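 active = activation factor of at least 2 at 5 µM in the primary screen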;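 also: 0 = wells with 2.5 mM tranylcypromine and 1 = vehicle-only wells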
PostGolgi yeast = growth inhibition of a yeast mutant, post-Golgi transport screen; post-Golgi transport phenotypic cell assay; inhibition, % at 10 µM; 0.9% of 98,000 active;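 also: yeast cells grown in 1536-well plates; yeast grown about 18 h at 30C before absorbance read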
CYP2C9 act = activators of human CYP2C9 | recombinant CYP2C9, luciferin-H conversion, luminescence; active compounds read high; factor 1 = untreated enzyme, 0 = blocked | activation factor at 5 µM | 1.4% of 96,000 active;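 active = activation factor of 2 or more for CYP2C9 at a 5 µM dose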;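 also: 0 = sulfaphenazole-blocked wells and 1 = vehicle-only wells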
PostGolgi ctrl = inhibits growth of the yeast control strain; efflux-deficient yeast background strain, growth absorbance A615, 16 h; 5% of 98,000 active; inhibition, % at 10 µM
Numbers without * were called inactive; . = no result shown. Rule as the data show it, unless noted: active = inhibition above about 30%; inactive = the rest.

SMILES	CYP2C19 inh	CYP2C9 inhib	CYP2C19 activ	PostGolgi yeast	CYP2C9 act	PostGolgi ctrl
CNS(=O)(=O)c1cnccc1N1CCN(c2cccc(Cl)c2)CC1	58*	48	0.4	14	0.5	1
O=C1CCCC2=C1C(Cc1ccccc1)C1=C(CCCC1=O)O2	82*	23	0.2	1	0.8	9
CCCCN1c2cc(C)c(O)cc2C(C(=O)OCC)C1C (stereo not given)	59*	50	0.4	0	0.5	17
Cc1ccc(NCc2ccccc2OCc2ccccc2F)cc1	57*	41	0.4	-6	0.6	9
O=C(Nc1ccc(Br)cc1)c1cccn1-c1ncc(C(F)(F)F)cc1Cl	25	32	0.8	2	0.7	22
CCCCOc1ccc(Cl)cc1CSc1n[nH]c(C)n1	85*	64*	0.2	-17	0.4	13
Cc1[nH]nc2c1C(C1CC=CCC1)C(C#N)=C(N)O2 (stereo not given)	24	46	0.8	17	0.5	0
Cc1ccc(C(=O)Nc2cccc(C(=O)NCc3ccccc3)c2)o1	52*	88*	0.5	-2	0.1	5
O=C(Cn1cnc2ccccc21)Nc1ccc(C(=O)O)cc1	2	-2	1	3	1	4
Cn1c(=O)c2cc(S(=O)(=O)NCCC(=O)NCCC3=CCCCC3)ccc2n(C)c1=O	-8	8	1.1	17	0.9	17
O=C(Nc1nnc(Cc2ccc(Cl)cc2)s1)c1ccco1	18	63*	0.8	1	0.4	7
CCOC(=O)N1CCN(c2c(NCc3ccccc3OC)c(=O)c2=O)CC1	-15	-6	1.1	-1	1.1	8
Fc1cccc(-c2cc3nc4c(c(N5CCOCC5)n3n2)CCCC4)c1	63*	94*	0.4	16	0.1	70*
COc1cc2c(cc1OC)C(=S)NC(C)(C)C2	14	16	0.9	1	0.8	4
C=CCSc1nnc(-c2sc(-c3ccccc3)nc2C)n1C	32	-15	0.7	6	1.1	10
CCN(CC)c1ccc(NC(=O)CN2CCN(S(=O)(=O)c3cc(Cl)ccc3OC)CC2)cc1	72*	-28	0.3	-12	1.3	9
CSc1cccc(NS(=O)(=O)c2ccc(F)cc2)c1	96*	91*	0	-7	0.1	3
CC(c1ccco1)N(Cc1ccco1)C(=O)Nc1ccccc1 (stereo not given)	27	16	0.7	3	0.8	2
Cc1cc(C)nc(Sc2ncnc3c2oc2ccccc23)n1	58*	-25	0.4	1	1.3	3
O=C(O)CCn1c(C2CCCCC2)nc2ccccc21	-13	-5	1.1	0	1	3
CC(C)=CC/C=C1\CCC(C(=O)O)C(C(=O)O)C1 (stereo not given)	-13	7	1.1	-4	0.9	8
CCOC(=O)c1[nH]c2ccc(OC)cc2c1NC(=O)C(C)N1CCC2(CC1)OCCO2 (stereo not given)	70*	71*	0.3	19	0.3	8
Cn1cnnc1SCC(=O)NCCC(c1ccccc1)c1ccccc1	48	32	0.5	7	0.7	4
COc1cccc(NS(=O)(=O)c2ccc3[nH]cc(C(=O)N(C)Cc4ccco4)c(=O)c3c2)c1	48	71*	0.5	-4	0.3	2
Cc1cc(C)n(-c2ccc(C(=O)Oc3ccc4c(c3)OCO4)cc2)n1	-10	-8	1.1	-7	1.1	-1
SMILES	CYP2C19 inh	CYP2C9 inhib	CYP2C19 activ	PostGolgi yeast	CYP2C9 act	PostGolgi ctrl
O=C(CCCc1c[nH]c2ccccc12)NCc1ccc2c(c1)OCO2	83*	51*	0.2	0	0.5	-5
Cc1cnc(NC(=O)CSc2nc3ccccc3s2)s1	24	1	0.8	-1	1	1
Cn1cnnc1SCC(=O)Nc1sc2c(c1C(N)=O)CCC2	-2	33	1	0	0.7	10
COCCn1c(SCC(=O)N2CCCc3ccccc32)nc2ccccc2c1=O	96*	96*	0	3	0	-2
Cc1ccc(-c2nnc(SCc3nc4ccccc4[nH]3)n2Cc2ccco2)cc1	15	46	0.9	2	0.5	8
Cc1ccc(NC(=S)/C(=C(\[O-])c2ccc(C)c([N+](=O)[O-])c2)[n+]2ccccc2)cc1C	38	69*	0.6	-3	0.3	-6
O=[N+]([O-])c1ccc(NC(=S)N/C(=N/CS(=O)(=O)c2ccccc2)c2ccccc2)cc1	29	58*	0.7	3	0.4	3
CCOC(=O)C1CCCN(C(=O)c2cc(Nc3ccc(OC)cc3)nc3ccccc23)C1 (stereo not given)	20	77*	0.8	22	0.2	15
O=C(NCCOc1ccccc1Cl)c1cc(F)c(F)cc1Cl	32	-78	0.7	-4	1.8	29
Cc1ccc2oc(=O)c3cnn(CC(=O)N(CCCN4CCOCC4)Cc4ccco4)c3c2c1	.	.	.	7	.	-2
O=C(CN1CCN(Cc2ccccc2)C1=O)NCCCN1CCOCC1	4	6	1	-7	0.9	-1
Nc1nc(-c2ccc(F)cc2)cc(C(F)(F)F)n1	13	5	0.9	-5	0.9	9
COc1ccc(-c2noc(CCCOc3ccccc3)n2)cc1OC	90*	79*	0.1	4	0.2	12
Cc1onc(-c2ccccc2Cl)c1C(=O)Nc1nc2c(s1)CCCC2	26	40	0.7	4	0.6	43*
COc1ccccc1-c1nc(C#N)c(NCc2ccc(F)cc2)o1	76*	60*	0.2	0	0.4	41*
Cc1noc(C)c1S(=O)(=O)N1CCC(C(=O)NC2CCN(Cc3ccccc3)CC2)CC1	-6	-5	1.1	-2	1	13
Cc1cc(S(=O)(=O)Nc2ccccc2C(=O)O)ccc1Cl	37	74*	0.6	-2	0.3	6
CN(CCNC(=O)CN1CCN(Cc2ccccc2Cl)C1=O)Cc1ccccc1	40	29	0.6	-6	0.7	-2
CC1(C)CC(=O)C(CC2=C(O)CC(C)(C)CC2=O)=C(O)C1	86*	26	0.1	4	0.7	7
CCOC(=O)c1c(NC(=O)c2ccn(CC)n2)sc2c1CCCC2	55*	68*	0.5	7	0.3	16
O=C(CCc1ccc(Oc2cc([N+](=O)[O-])cc([N+](=O)[O-])c2)cc1)N1CCCCC1	54*	82*	0.5	6	0.2	20
CCOc1ccc2oc(-c3ccccc3)c(C(=O)N3CCN(C)CC3)c2c1	18	38	0.8	5	0.6	22
Cn1c(=O)n(C)c2cc(S(=O)(=O)NCCc3ccccc3)ccc21	35	5	0.6	3	0.9	5
CCNC(=O)c1sc(=S)n(-c2ccc(C)cc2)c1N	26	37	0.7	-4	0.6	8

Screening results (PubChem BioAssay)
